Experimental data taken from PubChem BioAssay AID1159580 (chemical genetic matrix, 2015).
Out of some 5,500 compounds screened, about 2,000 (36%) were called active. Roughly 18% stayed inconclusive and do not appear here. Cut-off read from the data, not from the text of the source: active = normalized growth mostly below about 0.91 (no sharp cut-off); inconclusive = no clear call, values can overlap the other calls; inactive = mostly above about 0.92. This is one part of the list.

Test: chemical genetic growth profiling, strain panel (AID 1159580);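 note: tested at 20 µM; growth read once vehicle control cultures reached saturation at 30 °C; 1 = growth at the plate median or of vehicle wells; lower values mean less growth of the strain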
Details: S. cerevisiae deletion strains, growth OD
[1] = locus YMR263W, strain SAP30, active compounds read low
[2] = locus YPL055C, strain LGE1, active compounds read low

Measured: normalized growth

Cc1c(CC(C)(C)C(=O)O)n(Cc2ccc(Cl)cc2)c2ccc(F)cc12
inactive: locus YAL040C, strain CLN3, active compounds read low 0.974 | locus YCL061C, strain MRC1 (second series), active compounds read low 0.985 | locus YDR363W, strain ESC2, active compounds read low 0.986 | locus YER002W, strain NOP16, active compounds read low 0.978 | [1] 0.971 | locus YNL175C, strain NOP13, active compounds read low 0.985 | locus YNL197C, strain WHI3, active compounds read low 0.974 | locus YNL224C, strain SQS1, active compounds read low 0.978 | locus YOR083W, strain WHI5 (second series), active compounds read low 0.986 | [2] 0.923

N#CCC(=O)Nc1ccccn1
inactive: locus YAL013W, strain DEP1, active compounds read low 1.02 | locus YBR229C, strain ROT2, active compounds read low 0.964 | locus YDL101C, strain DUN1, active compounds read low 1.04 | locus YDR150W, strain NUM1, active compounds read low 1.01 | locus YEL061C, strain CIN8, active compounds read low 1.01 | locus YGR078C, strain PAC10, active compounds read low 1.02 | locus YHR030C, strain SLT2, active compounds read low 1.24 | locus YHR087W, strain rtc3, active compounds read low 0.986 | locus YJR043C, strain POL32, active compounds read low 1.01 | locus YJR075W, strain HOC1, active compounds read low 1 | locus YKL190W, strain CNB1, active compounds read low 1 | locus YLR039C, strain RIC1, active compounds read low 1.01 | locus YLR058C, strain SHM2 (second series), active compounds read low 0.995 | locus YLR085C, strain ARP6, active compounds read low 1.06 | locus YLR262C, strain YPT6, active compounds read low 0.989 | locus YML094W, strain GIM5, active compounds read low 1.02 | locus YMR219W, strain ESC1, active compounds read low 0.992 | [1] 1.01 | locus YNL153C, strain GIM3, active compounds read low 1.04 | locus YNL298W, strain CLA4 (second series), active compounds read low 1.06 | locus YNL322C, strain KRE1, active compounds read low 1.01 | locus YNR030W, strain Alg12, active compounds read low 1.07 | locus YOL006C, strain TOP1, active compounds read low 1.07 | [2] 1.04 | locus YPL241C, strain CIN2, active compounds read low 1.04 | locus YPR135W, strain CTF4, active compounds read low 1.2
